# Activity calls are given as the source filed them.
# How the values were obtained:
# [1] = tested on: PRMT1 (protein arginine N-methyltransferase 1); assay: small molecules binding arginine methyltransferase PRMT1 – biochemical, small-molecule microarray, 635 nm fluorescence, primary screen (AID 1088); details: higher = more signal;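 note: binding of Prmt1 protein to compounds spotted on small-molecule microarray slides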
# [2] = growth effects on S. cerevisiae YJM789 – YJM789 clinical isolate, OD600, 24 h, basal, primary screen (AID 1089); details: higher = more signal, called active from +8 up or from −8 down;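 note: growth of clinical yeast isolate S. cerevisiae YJM 789 seeded 1000 cells per well; test concentration not given here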
# [3] = S. pombe growth modifiers, basal conditions – strain 972, OD600, 24 h, no modulator, primary screen (AID 1090);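 note: basal condition with compound alone and no growth modifier present; test concentration not given here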; details: S. pombe 972 growth, higher = more signal, called active from +8 up or from −8 down
# [4] = budding yeast growth modifiers under rapamycin – strain BY4716, OD600, 96 h, primary screen (AID 1091); note: test concentration not given here; details: S. cerevisiae BY4716 + rapamycin, higher = more signal, called active from +8 up or from −8 down
# [5] = target: Torsin-1A-interacting protein 2 (Homo sapiens) (UniProt Q8NFQ8); assay: small molecules binding lysate-expressed LULL1 – cell lysate, human LULL1 lysate, 635/667 nm fluorescence, primary screen (AID 1092); details: small-molecule microarray, hLULL1 lysate binding, 635 nm fluorescence; higher = more signal;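 note: probe is lysate of COS7 cells overexpressing human LULL1; score merges per-feature 667 nm fluorescence with signal-to-noise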
# [6] = optical density change of DRC41 E. coli – strain DRC41, OD650, 24 h, E. coli filamentation project, primary screen (AID 1093);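 note: MC1000 strain lacking acrAB efflux and sulA so SOS filamentation is blocked; test concentration not given here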; details: E. coli DRC41 growth, higher = more signal, called active from +8 up or from −8 down
# [7] = probe aLefty2 binding to arrayed compounds – biochemical, biotinylated probe, 635/667 nm fluorescence, primary screen (AID 1094); details: small-molecule microarray, higher = more signal;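 note: score merges spot fluorescence near 667 nm with spot signal-to-noise ratio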
# [8] = tested on: Noggin (protein binding on small-molecule microarray); assay: small molecules binding Noggin protein – biochemical, 635/667 nm fluorescence, primary screen (AID 1095); details: 635 nm fluorescence, higher = more signal;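 note: score merges 667 nm feature fluorescence with signal to noise over triplicate slides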
# [9] = target: Neurogenic locus notch homolog protein 3 (Homo sapiens) (UniProt Q9UM47); assay: small molecules binding NOTCH3 protein – biochemical, 635/667 nm fluorescence, primary screen (AID 1096); details: small-molecule microarray, 635 nm fluorescence, higher = more signal
# [10] = probe aEGFR binding to arrayed compounds – biochemical, biotinylated probe, 635/667 nm fluorescence, primary screen (AID 1097); details: small-molecule microarray, higher = more signal;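 note: probe is a biotinylated anti-EGFR antibody binding compounds printed on slides; score combines fluorescence near 667 nm and signal to noise of each spot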
# Torsin-1A-interacting protein 2 (Homo sapiens), sequence (Q8NFQ8 whole entry, looked up): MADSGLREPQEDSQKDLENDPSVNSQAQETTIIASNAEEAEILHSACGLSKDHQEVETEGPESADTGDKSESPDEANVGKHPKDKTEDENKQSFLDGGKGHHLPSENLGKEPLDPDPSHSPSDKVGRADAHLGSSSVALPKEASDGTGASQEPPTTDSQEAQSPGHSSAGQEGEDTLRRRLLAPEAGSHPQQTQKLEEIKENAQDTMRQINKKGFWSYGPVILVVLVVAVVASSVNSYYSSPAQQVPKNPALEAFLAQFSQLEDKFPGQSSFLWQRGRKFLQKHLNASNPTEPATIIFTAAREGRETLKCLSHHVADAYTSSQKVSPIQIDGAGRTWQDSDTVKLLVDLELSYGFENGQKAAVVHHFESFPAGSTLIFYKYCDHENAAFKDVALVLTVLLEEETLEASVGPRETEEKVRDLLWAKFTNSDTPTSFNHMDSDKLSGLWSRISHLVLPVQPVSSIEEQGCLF
# Neurogenic locus notch homolog protein 3 (Homo sapiens), sequence (Q9UM47 whole entry, looked up): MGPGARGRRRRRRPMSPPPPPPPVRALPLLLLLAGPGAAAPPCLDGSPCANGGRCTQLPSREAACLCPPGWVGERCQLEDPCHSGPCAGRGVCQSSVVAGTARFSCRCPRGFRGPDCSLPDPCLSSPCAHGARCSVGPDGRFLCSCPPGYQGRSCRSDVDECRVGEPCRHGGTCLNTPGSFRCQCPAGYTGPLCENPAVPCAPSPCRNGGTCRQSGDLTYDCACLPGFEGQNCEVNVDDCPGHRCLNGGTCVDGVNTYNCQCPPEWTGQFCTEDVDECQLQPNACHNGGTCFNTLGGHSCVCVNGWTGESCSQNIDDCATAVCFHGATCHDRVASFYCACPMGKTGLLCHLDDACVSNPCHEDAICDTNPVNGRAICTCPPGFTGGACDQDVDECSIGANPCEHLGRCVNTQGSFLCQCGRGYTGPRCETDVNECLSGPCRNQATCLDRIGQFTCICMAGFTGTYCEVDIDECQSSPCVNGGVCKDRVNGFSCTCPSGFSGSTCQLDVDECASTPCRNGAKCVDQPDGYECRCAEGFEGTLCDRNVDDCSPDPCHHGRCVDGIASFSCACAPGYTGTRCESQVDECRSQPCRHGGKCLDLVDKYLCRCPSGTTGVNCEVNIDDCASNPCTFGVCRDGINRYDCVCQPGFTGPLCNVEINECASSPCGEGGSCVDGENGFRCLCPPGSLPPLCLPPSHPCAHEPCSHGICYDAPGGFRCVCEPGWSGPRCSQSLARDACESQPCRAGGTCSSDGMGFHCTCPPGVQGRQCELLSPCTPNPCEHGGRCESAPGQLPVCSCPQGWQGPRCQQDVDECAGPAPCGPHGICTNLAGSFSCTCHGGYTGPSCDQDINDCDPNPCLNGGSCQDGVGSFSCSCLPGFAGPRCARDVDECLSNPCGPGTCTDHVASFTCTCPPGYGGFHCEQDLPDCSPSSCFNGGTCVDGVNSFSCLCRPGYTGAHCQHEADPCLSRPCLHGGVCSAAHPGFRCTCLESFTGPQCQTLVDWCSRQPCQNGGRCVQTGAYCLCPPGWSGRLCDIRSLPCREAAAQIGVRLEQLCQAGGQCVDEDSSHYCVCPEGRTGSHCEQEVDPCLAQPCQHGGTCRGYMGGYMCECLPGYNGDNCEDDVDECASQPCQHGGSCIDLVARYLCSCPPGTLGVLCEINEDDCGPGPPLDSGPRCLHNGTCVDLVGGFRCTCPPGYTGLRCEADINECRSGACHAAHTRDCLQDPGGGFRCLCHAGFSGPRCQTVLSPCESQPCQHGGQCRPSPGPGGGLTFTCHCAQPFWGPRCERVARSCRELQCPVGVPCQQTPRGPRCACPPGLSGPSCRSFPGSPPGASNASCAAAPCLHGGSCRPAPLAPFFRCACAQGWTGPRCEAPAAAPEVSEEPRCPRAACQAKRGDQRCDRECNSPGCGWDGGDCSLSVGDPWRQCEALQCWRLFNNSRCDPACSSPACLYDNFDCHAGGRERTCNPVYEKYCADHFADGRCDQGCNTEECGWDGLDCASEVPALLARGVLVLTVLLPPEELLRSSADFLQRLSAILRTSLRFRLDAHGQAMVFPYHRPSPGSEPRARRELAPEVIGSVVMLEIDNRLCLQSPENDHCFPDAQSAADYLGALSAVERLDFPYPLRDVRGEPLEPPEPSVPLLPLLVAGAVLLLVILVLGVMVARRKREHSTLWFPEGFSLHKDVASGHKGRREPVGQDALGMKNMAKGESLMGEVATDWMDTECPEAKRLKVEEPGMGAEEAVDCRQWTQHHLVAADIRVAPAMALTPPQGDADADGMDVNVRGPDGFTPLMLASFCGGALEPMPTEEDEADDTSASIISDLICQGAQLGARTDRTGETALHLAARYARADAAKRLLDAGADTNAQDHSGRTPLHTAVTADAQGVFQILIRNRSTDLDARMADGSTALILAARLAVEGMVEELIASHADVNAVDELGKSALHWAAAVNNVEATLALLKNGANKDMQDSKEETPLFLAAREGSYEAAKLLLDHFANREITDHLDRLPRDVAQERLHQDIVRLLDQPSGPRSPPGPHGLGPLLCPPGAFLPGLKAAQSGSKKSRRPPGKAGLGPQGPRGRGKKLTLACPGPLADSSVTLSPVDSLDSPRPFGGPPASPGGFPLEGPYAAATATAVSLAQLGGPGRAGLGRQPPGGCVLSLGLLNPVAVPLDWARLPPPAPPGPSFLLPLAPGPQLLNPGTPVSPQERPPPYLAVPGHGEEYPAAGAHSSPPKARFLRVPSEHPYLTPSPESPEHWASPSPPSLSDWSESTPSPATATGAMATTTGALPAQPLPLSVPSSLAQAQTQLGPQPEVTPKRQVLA
SMILES,composite z-score [1],z-score [2],z-score [3],z-score [4],composite z-score [5],z-score [6],composite z-score [7],composite z-score [8],composite z-score [9],composite z-score [10]
C=CC[C@@]1(C(=O)NCCCOC)N=C(c2ccc(OCCCO)cc2)O[C@@H]1c1ccccc1N=[N+]=[N-],1.14,0.339 (inactive),0.561 (inactive),-0.441 (inactive),3.09,1.24 (inactive),0.085,0.794,0.681,-0.019
CC1CC/C=C\[C@H]2OC34C=CCN(c5ccc(Cl)cc5)C(=O)[C@H]3N(C(C)CO)C(=O)[C@]4(C)C2C(=O)O1 (stereo not given in full),-0.678,-0.0407 (inactive),-0.738 (inactive),0.334 (inactive),-1.05,0.108 (inactive),-0.0099,-0.603,-0.984,-0.173
COC(=O)[C@@]1(Cc2ccccc2)[C@H]2c3cc(C(=O)N4CCCC4)n(CCc4ccccn4)c3C[C@H]2CN1C(=O)c1ccccc1,0.123,-0.789 (inactive),0.741 (inactive),0.0746 (inactive),3.93,0.026 (inactive),0.754,0.678,0.915,0.338
[N-]=[N+]=Nc1ccccc1[C@@H]1OC(c2ccc(OCCCO)cc2)=N[C@]1(Cc1ccccc1)C(=O)N1CCCCC1,1.53,-0.286 (inactive),-0.487 (inactive),1.49 (inactive),3.27,0.27 (inactive),0.0277,0.847,1.04,0.001
